The text below walks through data of PubChem BioAssay (NCI).

SMILES strings stand for the structures. This is part of a sample that, as a whole, favours compounds with a hit. Of some 83,000 tested, about 20% had one in any assay.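 Method: cells in 96-well plates; compound added at one concentration; 48 h incubation; percent growth measured; values under 10 scored active.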 Unmarked numbers belong to inactive results. Calls of active or inactive are those of the source.

Holding throughout (assay): NCI-60 one-dose screen, 48 h (100 = growth as untreated, 0 = no growth, -100 = all killed)
What all share (details): 10 µM

In assay [1] the test system is SR leukemia.
Assay [2] relates to RPMI-8226 leukemia.
The test system of assay [3] is OVCAR-8 ovarian.
In assay [4] the test system is OVCAR-5 ovarian.
Assay [5] has as its system OVCAR-4 ovarian.
For assay [6], the system named is SK-OV-3 ovarian.
Assay [7] deals with IGROV1 ovarian.
In assay [8] the test system is OVCAR-3 ovarian.
Assay [9] deals with HS 578T breast.
Assay [10] relates to NCI/ADR-RES ovarian.

As to `CCOC(=O)C1=CSC2=NC3=C(CCC/C3=C\c3ccc(Cl)cc3)C(c3ccc(Cl)cc3)N12` (stereo not drawn), the growth in assay [1] was 89.6%; in [2] it was 6.15% (active); in assay [3], 93.7%; in [4] it was 103%; in assay [5] it was 94.7%; in assay [6], 94.7%. The growth was 109% in [7], 100% in [8], 91.9% in assay [9] and 98.1% in assay [10].
Turning to `CC1/C=C/C=C/C=C/C=C/C=C/C=C/C=C/C(O[C@@H]2O[C@H](C)[C@H](O)[C@@H](O)[C@@H]2N)CC(O)C(C(=O)O)C(O)CC(=O)CC(O)CC(O)CC(O)CC(=O)CCCC(=O)CC(=O)OC1C(C)CC(C)C(O)CC(=O)c1ccc(N)cc1` (stereo partly drawn), the growth in [1] is -63.1% (active); in [2] it was -43.7% (active); in assay [3], -97.5% (active); in assay [4], -98.9% (active); in [5], -96.1% (active); in assay [6] it was -100% (active). Besides, the growth in assay [7] was -83.7% (active); in assay [8] it was -99.7% (active); in [9] it was -52.8% (active); in assay [10], -99.6% (active).
As for `Nc1ccc(CC[C@H]2CCC/C=C/[C@@H]3C[C@H](O)C[C@H]3[C@H](O)/C=C/C(=O)O2)cc1`, the growth in [1] was 1.1% (active); in assay [2], -4.05% (active); in assay [3], 2.58% (active); in assay [4] it was 11.4%; in assay [5] it was 11.3%; in assay [6], 26.6%. Also, the growth in [7] is 12%; in [8] it was -13.4% (active); in [9], 39.6%; in [10], -0.671% (active).
As for `Cc1cc(CCNC=O)c(C)c2c1sc1ccccc12`, the growth in [1] was 89.4%; in assay [2], 92.4%; in [3], 97.9%; in assay [4], 82.4%; in assay [5], 85%; in assay [6], 104%. Further, the growth was 122% in [7], 111% in assay [8], 54% in assay [9] and 97.8% in assay [10].
For the molecule `NC(CSC(c1ccccc1)(c1ccccc1)c1cccc2ccccc12)C(=O)O` (stereo not drawn), the growth is 112% in [1]; 89.2% in assay [2]; 95.1% in [3]; 101% in assay [4]; 95.4% in [5]; 106% in [6]. Further, the growth is 98.1% in assay [7], 98.6% in [8], 92.5% in [9] and 97.6% in [10].
On to `CC(=O)OC/C=C(/C)C[P+](c1ccccc1)(c1ccccc1)c1ccccc1`, for which the growth in assay [1] was 64.9%; in assay [2], 0.0221% (active); in assay [3], 35%; in [4], 81.4%; in assay [5], 85.8%; in assay [6], 94.7%. Also, the growth was 83.5% in assay [7], 62.9% in [8], 87.9% in assay [9] and 90.3% in assay [10].
On to `O=C(Nc1nc(-c2ccccc2)nc2c1sc(=S)n2-c1ccccc1)C(F)(F)F`, for which the growth in assay [1] was 89.8%; in assay [2] it was 88.5%; in [3], 86.6%; in assay [4], 105%; in [5] it was 92.3%; in assay [6], 91.6%. For the same molecule, the growth in assay [7] is 106%; in assay [8], 105%; in assay [9], 96.6%; in assay [10], 95.7%.
With `Cc1cc(Cl)ccc1Nc1nc(C(F)(F)F)ccc1C(=O)N/N=C/c1c(Cl)cccc1Cl`, the growth was -26.6% (active) in [1]; -15.1% (active) in [2]; 9.98% (active) in assay [3]; 24.8% in assay [4]; 7.14% (active) in [5]; -12.9% (active) in assay [6]. Moreover, the growth in assay [7] is 4.15% (active); in [8], -2.74% (active); in assay [9], -22.1% (active); in assay [10], 11.9%.
For `CCn1c(SCCc2ccccc2)nnc1-c1nn(-c2ccc(Cl)cc2Cl)c(-c2ccc(Cl)cc2)c1C`, the growth was 37.6% in [1]; 54.1% in [2]; 84.5% in assay [3]; 81.7% in assay [4]; 75.6% in assay [5]; 79.1% in assay [6]. Moreover, the growth was 94.1% in assay [7], 69.1% in assay [8], 98% in assay [9] and 72.6% in assay [10].
For the molecule `Nc1nccc(OCCO)n1`, the growth in assay [1] was 95.9%; in assay [2], 108%; in assay [3], 109%; in assay [4] it was 101%; in assay [5], 109%; in [6], 102%. Besides, the growth was 107% in [7], 105% in [8], 107% in assay [9] and 103% in assay [10].
Take `OCC1OC(n2ccc3c(NO)ncnc32)C(O)C1O` (stereo not drawn): the growth is -30.2% (active) in [1]; -21.7% (active) in assay [2]; -32.5% (active) in assay [3]; -3.92% (active) in assay [4]; -5.14% (active) in assay [5]; 1.15% (active) in [6]. In addition, the growth in [7] was -32.1% (active); in assay [8] it was -31.7% (active); in assay [9] it was -11% (active); in assay [10], -53.5% (active).
`O=C(N/N=C/c1ccc([N+](=O)[O-])cc1)c1ccccc1Nc1cccc(C(F)(F)F)c1`: the growth in assay [1] is 104%; in [2], 90.4%; in [3], 95.8%; in [4] it was 98.6%; in [5], 98.2%; in assay [6], 103%. The growth in assay [7] is 67.3%; in [8], 103%; in [9], 7.5% (active); in assay [10], 91.4%.
For the molecule `O=S(=O)(O)c1cccc(Nc2ccc3ccccc3c2)c1`, the growth in [1] was 92%; in [2], 95.5%; in assay [3] it was 92.4%; in assay [4], 106%; in assay [5], 99%; in assay [6] it was 87.9%. Further, the growth is 84.4% in [7], 97.5% in [8], 96.6% in assay [9] and 97.4% in [10].
For `CN(C)CCCOc1ccc(NC2=C(Cl)C(=O)C(Nc3ccc(OCCCN(C)C)cc3)=C(Cl)C2=O)cc1`, the growth in [1] is -1.57% (active); in [2], -44.1% (active); in [3] it was -68.3% (active); in assay [4], -60.6% (active); in [5], -98.9% (active); in assay [6], 24.4%. In addition, the growth in assay [7] is -68.2% (active); in assay [8] it was -98.3% (active); in assay [9] it was -0.291% (active); in [10] it was 8.96% (active).
For the molecule `CC(=O)Oc1cc(OC(C)=O)c2ccccc2c1OC(C)=O`, the growth in [1] was 69.4%; in assay [2], 72.5%; in [3], 81.9%; in assay [4], 115%; in assay [5] it was 86%; in [6] it was 76.8%. For the same molecule, the growth in assay [7] is 63.1%; in assay [8], 84.1%; in assay [9] it was 83%; in [10], 88.9%.
Regarding `Oc1ccc(/C=N/N=C2c3ccccc3-c3ccccc32)c(O)c1`, the growth is 54% in assay [1]; 72.8% in assay [2]; 84.5% in assay [3]; 77.1% in [4]; 60.4% in assay [5]; 84.7% in assay [6]. Further, the growth was 71.2% in [7], 83.5% in assay [8], 93.7% in assay [9] and 72.9% in [10].
For `Cc1ccc(NCCN(C)CC(C)O)c2c(=O)c3ccc(Cl)cc3sc12` (stereo not drawn), the growth in [1] was -28.9% (active); in assay [2], -8.72% (active); in [3], 58.1%; in assay [4], 77.9%; in assay [5], 67.9%; in assay [6], 91.6%. Also, the growth in [7] was 39.8%; in assay [8], 73.3%; in assay [9] it was 58.6%; in assay [10], 57.8%.
Take `OC(CNc1ccnc2cc(Cl)ccc12)CNC1CCCCC1` (stereo not drawn): the growth was 23.1% in assay [1]; 65% in assay [2]; 87.9% in assay [3]; 87.4% in [4]; 76% in [5]; 85.1% in assay [6]. Also, the growth in assay [7] was 103%; in [8] it was 89.4%; in [9], 83.8%; in [10], 90.7%.
Turning to `CCC(=O)OC1CCC2C3CCC(=O)OC3C(C)(CCC(=O)O)CC12C` (stereo not drawn), the growth in [1] was -21.1% (active); in [2], 6.49% (active); in assay [3], 61.4%; in [4], 59%; in [5], 65.8%; in [6], 51.6%. In addition, the growth was 25.4% in assay [7], 5.37% (active) in assay [8], -28.7% (active) in [9] and 15.8% in assay [10].
On to `O=[N+]([O-])c1ccc(/C(=C/c2ccccc2)[n+]2ccccc2)cc1`, for which the growth in assay [1] is 102%; in assay [2] it was 98.3%; in assay [3], 97%; in [4], 98%; in assay [5], 100%; in assay [6], 119%. In addition, the growth in [7] was 109%; in assay [8] it was 127%; in assay [10], 116%.
With `COc1ccc(-c2nnc(SCC(=O)Nc3ccc(C(=O)/C=C/c4ccccc4)cc3)n2-c2ccccc2)cc1OC`, the growth was 57.5% in assay [1]; 23.4% in [2]; 51.3% in assay [3]; 104% in assay [4]; 62.5% in assay [5]; 101% in [6]. In addition, the growth is 87.4% in [7], 88.8% in assay [8], 83.1% in assay [9] and 88.3% in assay [10].
With `COC(=O)c1c[nH]c2cc(OC(C)C)c(OC(C)C)cc2c1=O`, the growth was 97% in assay [1]; 96.9% in [2]; 58.8% in assay [3]; 106% in assay [4]; 109% in assay [5]; 55.2% in assay [6]. In addition, the growth in assay [7] was 139%; in assay [8], 113%; in assay [10] it was 101%.
As for `C/C=C/CSC(C)(C)C(=O)NC`, the growth in assay [1] was 109%; in assay [2], 99.8%; in assay [3] it was 98.4%; in [4], 113%; in [5], 117%; in [6], 95.6%. For the same molecule, the growth in assay [7] was 115%; in [8], 108%; in assay [9], 99.5%; in [10], 108%.
Turning to `CC(=O)N[C@H](C(=O)N[C@@H](CCCNC(=N)N)C(=O)N[C@@H](CCCCN)C(=O)N[C@@H](CCCNC(=N)N)C(=O)N[C@]1(C)CCCCCC/C=C\CCC[C@@](C)(C(=O)N[C@@H](CCCNC(=N)N)C(=O)N[C@@H](CCC(=O)O)C(=O)N[C@@H](CC(C)C)C(=O)N[C@H](C(=O)N[C@@H](CCC(=O)O)C(N)=O)C(C)C)NC(=O)[C@H](CCC(N)=O)NC(=O)[C@H](CC(C)C)NC(=O)[C@H](CC(C)C)NC(=O)[C@H](CCCNC(=N)N)NC(=O)[C@H](CCCNC(=N)N)NC(=O)[C@H](CC(C)C)NC1=O)C(C)C`, the growth is 15.4% in assay [1]; 20.9% in assay [2]; -15.5% (active) in [3]; 38.3% in [4]; 39.6% in [5]; 53.1% in assay [6]. The growth in assay [7] was 58.8%; in assay [8], -38.9% (active); in [9] it was -33.9% (active); in [10], 7.03% (active).
For `COc1ccc(/C=C2/SC(=S)NC2=O)c(OC)c1OC`, the growth is 72.4% in [1]; 79.4% in assay [2]; 91.5% in assay [3]; 72.8% in assay [4]; 87.7% in assay [5]; 91.1% in [6]. In addition, the growth in assay [7] was 105%; in assay [8], 89.6%; in assay [9], 63.6%; in [10], 85.2%.
For the molecule `COc1ccc(/C(C#N)=C/c2cccc(OC)c2OC)cc1`, the growth in [1] is 41.2%; in [2] it was 91.1%; in [3], 96%; in [4], 97.7%; in assay [5], 98.8%; in assay [6], 96.2%. Moreover, the growth in assay [7] was 80.6%; in [8], 94.2%; in [9] it was 91.6%; in assay [10] it was 53.3%.
